Source: PubChem BioAssay (NCATS)
Inconclusive results are not listed. Activity calls are given as the source filed them. The call rests on the fitted dose curve; in most records, active means well fitted curve in the direction sought with a large enough effect; inconclusive means small, poorly fitted or top-dose-only effect, or effect the other way, or another doubt; inactive means no such curve, though single readings can be large or run the other way.

Target: Transient receptor potential cation channel subfamily V member 1 (Homo sapiens) (UniProt Q8NER1)
Sequence (Q8NER1 whole entry, looked up): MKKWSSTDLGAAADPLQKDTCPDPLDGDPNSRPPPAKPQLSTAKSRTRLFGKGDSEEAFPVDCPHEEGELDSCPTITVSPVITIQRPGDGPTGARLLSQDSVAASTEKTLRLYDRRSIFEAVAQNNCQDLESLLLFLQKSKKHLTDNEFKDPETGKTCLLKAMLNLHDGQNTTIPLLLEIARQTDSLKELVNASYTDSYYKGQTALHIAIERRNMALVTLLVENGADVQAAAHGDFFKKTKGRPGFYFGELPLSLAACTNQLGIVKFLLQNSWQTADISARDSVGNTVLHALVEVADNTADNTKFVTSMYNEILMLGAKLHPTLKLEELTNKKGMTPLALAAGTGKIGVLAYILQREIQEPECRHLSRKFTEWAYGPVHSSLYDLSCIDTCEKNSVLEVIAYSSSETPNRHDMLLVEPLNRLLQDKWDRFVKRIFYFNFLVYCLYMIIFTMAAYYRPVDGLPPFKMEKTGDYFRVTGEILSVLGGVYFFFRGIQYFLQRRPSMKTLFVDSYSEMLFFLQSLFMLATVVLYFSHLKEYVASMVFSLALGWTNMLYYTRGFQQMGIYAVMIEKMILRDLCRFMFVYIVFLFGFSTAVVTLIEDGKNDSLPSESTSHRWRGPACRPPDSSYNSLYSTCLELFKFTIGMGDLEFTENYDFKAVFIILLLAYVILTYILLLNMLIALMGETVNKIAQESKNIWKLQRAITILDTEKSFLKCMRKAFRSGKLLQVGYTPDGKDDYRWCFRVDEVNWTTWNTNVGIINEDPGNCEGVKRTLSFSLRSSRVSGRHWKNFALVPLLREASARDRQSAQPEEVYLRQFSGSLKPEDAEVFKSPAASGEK
Assay: HTS Assay for Compounds that Act as Enhancers of the Vanilloid Receptor 1 (AID 488979)
Details: TRPV1-expressing cells, enhancer of channel activity, stimulated with capsaicin at EC20; series mostly up to 41.7 µM
Text: The transient receptor potential ion channel, family V, number 1, (TRPV1) is one of the most important molecular transducers of painful stimuli and a potential target for analgesic drug development. Although recent clinical trials with orthosteric antagonists have not produced a successful drug because of a hyperthermia side effect and their tendency to block thermal noxious pain, this ion channel is undeniably well placed in the pain pathway, and the idea of blocking pain signals before they enter the CNS is an excellent concept and of proven efficacy when TRPV1 agonists are used. We propose a new approach involving allosteric modulation to impose an activity-dependent constraint within the context of inflammation and tissue damage that would alter the responsiveness of the channel in a way that an orthosteric vanilloid antagonist cannot achieve. We believe that the allosteric modulator approach has not been explored for this target.
The main goal of this proposal is to identify additional, new, potent allosteric modulators of TRPV1 that can be used to investigate TRPV1 function. Our recent report provides evidence of proof of concept, but the compounds are just at the edge of utility in terms of potency. […] The question of whether they can be used as analgesic agents is complex, but if suitable compounds are identified then testing for analgesic properties will be conducted.
Upon TRPV1 activation in TRPV1 cells, the channel opens and extracellular cations flow through the channel into the cytosol. A calcium binding dye (Fluo-8) becomes fluorescent when bound to calcium. This dye is pre-loaded into cells and is used as a marker for calcium influx.
The amount of accumulated calcium is precisely quantified using the FDSS kinetic reader and the calcium dye.
For the HTS assay, freshly prepared cells are plated at a density of 2000/well in 3 ul medium in 1536-well plates and cultured overnight at 35.5C. Cells will be loaded with 1 ul of the homogeneous calcium dye (ABD Bioquest) at room temperature for 40 to 90 minutes. Plates will be loaded into the FDSS kinetic reader and a 1 sec / cycle for 10 second baseline signal will be measured. Compound library will then be added with a pintool at 23 nl and measured kinetically for 3 minutes. This portion of the read is considered the agonist portion of the screen. Following the 3 minutes of incubation, an on board pipettor will deliver 1 ul of capsaicin for a final concentration equal to the EC20. Signal will be measured kinetically for an additional 2 minutes. This portion of the read is considered the allosteric enhancer portion of the screen.
The FDSS reader has a standard filter set capable of measuring calcium bound Fluo-8 (ex=480 and em=520 nm).

| SMILES | outcome |
| --- | --- |
| Cn1c(=O)c2c(nc(/C=C/c3cccc(Cl)c3)n2C)n(C)c1=O | inactive |
| COC1(C2=NCCN2)COc2ccccc2O1 (stereo not given) | inactive |
| Cn1cc(C(F)(F)F)nc1-c1ccc(OCC(O)CNCCOc2ccc(O)c(C(N)=O)c2)cc1 (stereo not given) | inactive |
| C[C@H](O)C(=O)C1=Nc2c(nc(N)[nH]c2=O)NC1 | inactive |
| NCCCCN | inactive |
| NC(=O)c1ccccc1 | inactive |
| CCCCC[C@H](CC(=O)NO)C(=O)N[C@H](C(=O)N1CCC[C@H]1CO)C(C)C | inactive |
| CC1=C(/C=C/C(C)=C/C=C/C(C)=C\C(=O)O)C(C)(C)CCC1 | inactive |
| O=c1[nH]ccc2c(O)cccc12 | inactive |
| O=C(O)/C=C/c1ccc(O)c(O)c1 | inactive |
| Cc1cccc(C)c1OCC(N)C(C)C (stereo not given) | inactive |
| c1ccc2c(c1)CC(N1CCN(c3cccc4c3OCCO4)CC1)C2 | inactive |
| CC(C)C[C@H](NC(=O)C1OC1C(=O)O)C(=O)NCCCCN=C(N)N (stereo not given in full) | inactive |
| O=C(O)c1ccccc1Nc1ccccc1 | inactive |
| O=C(O)/C(=C/c1c(C(=O)O)[nH]c2cc(Cl)cc(Cl)c12)c1ccccc1 | inactive |
| Cc1ccccc1/C=C/C1=NCCN1 | inactive |
| N[C@@H](Cc1c[nH]c2ccccc12)C(=O)O | inactive |
| N[C@@H](CCC(=O)N[C@H](CSN=O)C(=O)NCC(=O)O)C(=O)O | inactive |
| COc1cc(/C=C(\C#N)C(=O)c2ccc(O)c(O)c2)cc(I)c1O | inactive |
| CCCn1c(=O)c2[nH]c(-c3ccc(S(=O)(=O)O)cc3)nc2n(CCC)c1=O | inactive |

| SMILES | outcome |
| --- | --- |
| OCC1NCC(O)C(O)C1O (stereo not given) | inactive |
| N=S(=O)(O)Cc1noc2ccccc12 | inactive |
| COC(=O)C(N)Cc1ccc(Cl)cc1 (stereo not given) | inactive |
| N=C(N)c1ccc(N)cc1 | inactive |
| CC(=O)/C(C)=N/O | inactive |
| O=C(O)C1=CCCN(CCON=C(c2ccccc2)c2ccccc2)C1 | inactive |
| CCCCCC(O)CCCC(=O)O (stereo not given) | inactive |
| O=C1C2C=CC=CC2=NC(=S)N1CCN1CCC(=C(c2ccc(F)cc2)c2ccc(F)cc2)CC1 (stereo not given) | inactive |
| COc1ccc(NC(=O)c2ccc(-c3ccc(-c4noc(C)n4)cc3C)cc2)cc1N1CCN(C)CC1 | inactive |
| N=C(N)SCCc1cnc[nH]1 | inactive |
| [Li+] | inactive |
| CNc1cc(NS(=O)(=O)c2ccc(N)cc2)nc(NC)n1 | inactive |
| CN(C)C(=O)/N=N/C(=O)N(C)C | inactive |
| CCCCCCCCCCCCCCSCC(=O)O | inactive |
| Nc1ncnc2c1ncn2C1CCCC1 | inactive |
| Cn1cc(C(=O)OCC2CCN(CCNS(C)(=O)=O)CC2)c2ccccc21 | inactive |
| O=c1[nH]c2ccccc2c2ccccc12 | inactive |
| CC(C)(C)NCC(O)COc1cccc2[nH]c(=O)[nH]c12 (stereo not given) | inactive |
| NC(N)=N[C@@H](CCC(=O)O)C(=O)O | inactive |
| CNCCNS(=O)(=O)c1cccc2cnccc12 | inactive |
